PubChem BioAssay (NCATS)
Records with an inconclusive call do not appear. Entries that show only a call come without a potency. Activity calls are given as the source filed them. The call rests on the fitted dose curve; in most records, active means well fitted inhibition curve with a large enough effect; inconclusive means small, poorly fitted or top-dose-only effect; inactive means flat fitted curve, though single readings scatter.

molecular target: Calcium and integrin-binding protein 1 (Homo sapiens) (UniProt Q99828); assay: Primary qHTS for Identification of Calcium Integrin Binding Protein 1 (CIB1) Competitor (AID 1508620); settings: CIB1-GST / FITC-alphaIIb peptide fluorescence polarization; series mostly up to 57.7 µM;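 further: GST tagged CIB1 binding a fluorescein labelled alphaIIb integrin peptide tracer; top concentration of the series differs between compounds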
Sequence (Q99828 whole entry, looked up): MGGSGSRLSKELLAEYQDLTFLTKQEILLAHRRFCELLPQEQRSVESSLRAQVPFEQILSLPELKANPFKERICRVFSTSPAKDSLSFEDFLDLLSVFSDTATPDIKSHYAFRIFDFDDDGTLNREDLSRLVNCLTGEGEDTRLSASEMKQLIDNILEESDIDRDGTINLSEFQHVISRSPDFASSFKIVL
Outline: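 Fluorescence polarization competition: CIB1-GST (1 uM final) preincubated with compound 15 min at room temperature, then FITC-labeled alphaIIb peptide (100 nM final) added for another 15 min. Polarization read at Ex 480/Em 540.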

Q: How did the Potency turn out when COCCN(C)Cc1ccc2nc3sc(C(=O)N(C)C4CCCCC4)cn3c2c1 was run?
A: inactive

Q: How did the Potency turn out when O=C1N(CC2CCCCN2)CCN1c1ccccc1 (configuration not stated) was run?
A: inactive

Q: C=C1C(=O)OC2/C=C(\C)CC/C=C(\C(=O)O)CC/C=C(\C)CCC12 (configuration not stated) was tested. Which Potency did it give?
A: inactive

Q: How did the Potency turn out when O=C(O)c1ccc(CCCc2ccc(OCCc3ccc(F)cc3)cc2)o1 was run?
A: inactive

Q: Which Potency does the source give for CNC(=O)O[C@H]1COc2ccc(N3CCN(C4COC4)CC3)cc2[C@@H]1NC(=O)c1ccc(F)cc1 here?
A: inactive

Q: Which Potency does the source give for COc1cc(CCc2ccccc2)c(C(=O)O)c2c1CC(C(C)(C)O)O2 (configuration not stated) here?
A: inactive

Q: For C[C@H]1CN(C[C@H](Cc2ccccc2)C(=O)NCC(=O)O)CC[C@@]1(C)c1cccc(O)c1, which Potency is on record?
A: inactive

Q: For COc1cc2c(cc1O)C1(Cc3ccc4c(c3C1=O)OCO4)N(C)CC2 (configuration not stated), which Potency is on record?
A: inactive

Q: Which Potency does the source give for CCC(C)(O)C(O)C(=O)OCc1ccc(O[C@@H]2O[C@H](CO)[C@@H](O)[C@H](O)[C@H]2O)cc1 (some centres not stated) here?
A: inactive

Q: CC1C/C=C/C=C\CCCCC(O)C/C=C/C(=O)O1 (configuration not stated) was tested. Which Potency did it give?
A: inactive

Q: Which Potency does the source give for CC1(C)CCC[C@@]2(C)[C@H]1[C@H](O)C=C1COC(=O)[C@@]12O here?
A: inactive

Q: Which Potency does the source give for CCC(C)(O)C(O)C(=O)OCc1ccc(O[C@@H]2O[C@H](CO)[C@@H](O)[C@H](O)[C@H]2O)c(OC)c1 (some centres not stated) here?
A: inactive

Q: With COc1cc(/C=C/C(=O)O[C@H]2[C@H](O)[C@@H](CO)O[C@@]2(CO)O[C@H]2O[C@H](COC(=O)c3ccc(O)cc3)[C@@H](O)[C@H](O)[C@H]2O)cc(OC)c1OC as the molecule, how does the Potency read?
A: inactive

Q: For CC(C)(OC1OC(CO)C(O)C(O)C1O)C1CCC(O)(CO)C2CC(O)C(C)(O)C2C1 (configuration not stated), which Potency is on record?
A: inactive

Q: For O=S(=O)(NC1CCNCC1)c1cc(S(=O)(=O)c2ccccc2)ccc1C(F)(F)F, which Potency is on record?
A: inactive

Q: With O=C(OCC12OC1C=CC(OC(=O)c1ccccc1)C2O)c1ccccc1 (configuration not stated) as the molecule, how does the Potency read?
A: inactive

Q: With COc1ccc2c(c1O)OC[C@H]1c3ccc(O)cc3O[C@@H]21 as the molecule, how does the Potency read?
A: inactive

Q: CCCC1=CC2=C(CO1)C(=O)C(C)(OC(=O)c1c(C)cc(OC)cc1O)C(O)C2 (configuration not stated) was tested. Which Potency did it give?
A: inactive

Q: With CC1=C2C(=O)C=C(CO)[C@@H]2[C@H]2OC(=O)[C@H](C)[C@@H]2[C@@H](O)C1 as the molecule, how does the Potency read?
A: inactive

Q: How did the Potency turn out when CC1=CCC2C(C)(CO)CCCC2(C)C1CC12OC1C(O)C(CO)=CC2O (configuration not stated) was run?
A: inactive

Q: Which Potency does the source give for O=C(NC[C@H](O)CN1CCc2ccccc2C1)c1cc(NC2COC2)ncn1 here?
A: inactive

Q: With CC(C)C(=O)O[C@@H]1[C@@H](O)[C@@H](O[C@H]2O[C@H](CO)[C@@H](O)[C@H](O)[C@H]2O)O[C@H](CO)[C@H]1O as the molecule, how does the Potency read?
A: inactive

Q: How did the Potency turn out when COc1cc2c(cc1OC)CN(C(=O)[C@@H](NCc1ccncc1)C(C)(C)C)CC2 was run?
A: inactive

Q: CC1(C)C(=O)C(C)(C)c2cc(C(=O)Nc3ccc(C(=O)O)cc3)ccc21 was tested. Which Potency did it give?
A: inactive

Q: How did the Potency turn out when CC1(CO)CC[C@]2(C(=O)O[C@@H]3O[C@H](CO)[C@@H](O)[C@H](O)[C@H]3O)CC[C@]3(C)C(=CCC4[C@@]5(C)C[C@H](O)[C@H](O[C@@H]6OC[C@@H](O)[C@H](O)[C@H]6O)[C@@](C)(CO)C5CC[C@]43C)C2C1 (some centres not stated) was run?
A: inactive

Q: CC1=CC(=O)C2C(C)(C)CC(O)CC2(C)C1CO (configuration not stated) was tested. Which Potency did it give?
A: inactive

Q: With CC12CC34C=CC(=O)C(C)(CCC(=O)O)C3C(CC1C4)O2 (configuration not stated) as the molecule, how does the Potency read?
A: inactive
